# Measured values as given in the supplement of paper PMC6555819.
# System: PPARg:RXRa DBDmut IVT, anti-RXR (DBD mutation: RXRa K156A/R161A, NR concentration 270 nM, RXRa partner concentration 90 nM)
# Test: PBM binding z-score (relative to random genomic background probes); higher = stronger binding; sequences stand for … in GC…GCGATTGACAGCGTAGAATGAAGG
# Outline: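 Regression normalization was applied to scanned fluorescence from custom Agilent 4×180K protein-binding microarrays. Before scanning, arrays were incubated 1 h with ligand-free nuclear receptor dimers, and binding was detected with antibodies against each partner (one per run). Binding z-scores use the random background probes as reference.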
row,Sequence,PBM binding z-score
1,CAAACTAGGTTAAGAGGTCAAAGTCCGCTTCCCG,7.16
2,CGTCCAAGGTCAGCAGGTCCGTGAAAGCGACGTG,2.55
3,CGTCATAGTTCAACTAAGGTAACGTAAAGCACGC,0.114
4,ACCTCTAGGTAAAAGTTCAGTGAATCCCGAGGAT,2.11
5,GCATATAGGTAATACAAGGTGAAAGCCCGATTGT,4.04
6,CGAACTAGGTCATTGACAGTACAGTGAATAGTAA,7.66
7,AGTCAAAGTTCATTAGGTAACGTAAGATTCAGCT,1.93
8,TCTTGTAGATCAACCGGAGGTTAAGAAAGATCGA,1.73
9,CGAACTAGGTCAGAACAGGCCAGTGAAGGATGAT,6.91
10,ATCTCTAGGTAAGACTCAGTTCAGTTAAGAACGC,2.13
11,AGAATGAGCTTACCAAAGATCAGGGAAACGCTTG,-0.815
12,GATACAGGATCAAGGCCAGAGTACGCGTATTGAT,-0.344
13,CGAACTAGGTCAGAACAGGACTGTGAAGGATGAT,7.08
14,GCTGCTAGGGCAACTGATGGTCAGCTAAAGCTCG,2.82
15,CTCGAAAGGTCGTGCTCGGGTGAGTATACCAAAC,0.705
16,GCTTGTAGATCAAGGTTAAGACAGACTAAGCTAA,1.75
17,TCTATTAGCTGATTAGGGCAACCGAAACAGCGGA,1.49
18,ACTTACGGGTCAAAGAGGTTATAGCACGCGTATA,3.17
19,TCTAGTTGGTCAAAGGACACACACTCGAAATGCG,2.42
20,GCTGCTAGCTCAGGTTGGTCAGCTAACGGGTACG,-0.142
21,GCTGCTAGGTCAACTGATGGGCAGCTAAAGCTCG,4.79
22,CGGACTGGGGCATAAGGTTACCATAAGCCAGCCC,4.08
